Measurements reported in article PMC7862700, “An all-to-all approach to the identification of sequence-specific readers for epigenetic DNA modifications on cytosine”.

Experiments:
Assay in all cases: DAPPL (digital affinity profiling via proximity ligation, sequencing); 10 mM Tris-HCl pH 7.5, 50 mM NaCl, 1 mM DTT, 4% glycerol, room temperature, 30 min; GST-TFs on glutathione beads, 16-mer random dsDNA library, 0.1% formaldehyde crosslink after washing; high values mean tight binding
FEV = target: T1, FEV (Homo sapiens, UniProt Q99581 1-238); conditions: protein: recombinant; tags: N-terminal GST; dsDNA, one strand shown
T1 sequence: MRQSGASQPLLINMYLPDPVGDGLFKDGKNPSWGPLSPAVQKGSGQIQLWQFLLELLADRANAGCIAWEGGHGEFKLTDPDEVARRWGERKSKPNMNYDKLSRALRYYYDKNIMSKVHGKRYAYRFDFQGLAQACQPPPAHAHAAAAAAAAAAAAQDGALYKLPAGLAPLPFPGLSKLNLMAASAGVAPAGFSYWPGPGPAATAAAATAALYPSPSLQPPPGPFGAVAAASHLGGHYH
Outline: (§1)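 Human transcription factors were made in yeast as GST fusions, captured on glutathione beads and barcoded with DNA. With a tag-only sample included, the pool was incubated with 200 nmole of a random double-stranded 16-mer DNA library in Tris/NaCl/DTT/glycerol buffer at room temperature for 30 min, then crosslinked with 0.1% formaldehyde after washing, ligated by proximity, amplified and sequenced. For binding signal, each hexamer's read frequency for a factor is divided by its frequency for the tag-only sample.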

ETV5 = ETV5 (Homo sapiens, UniProt P41161 1-510); conditions: protein: recombinant; tags: N-terminal GST; dsDNA, one strand shown
Outline: as §1

HSF1 = HSF1 (Homo sapiens, UniProt Q00613 1-529); conditions: protein: recombinant; tags: N-terminal GST; chain copies: 3; dsDNA, one strand shown
Outline: as §1

SPIC = target: T2, SPIC (Homo sapiens, UniProt Q8N5J4 1-248); conditions: protein: recombinant; tags: N-terminal GST; dsDNA, one strand shown
T2 sequence: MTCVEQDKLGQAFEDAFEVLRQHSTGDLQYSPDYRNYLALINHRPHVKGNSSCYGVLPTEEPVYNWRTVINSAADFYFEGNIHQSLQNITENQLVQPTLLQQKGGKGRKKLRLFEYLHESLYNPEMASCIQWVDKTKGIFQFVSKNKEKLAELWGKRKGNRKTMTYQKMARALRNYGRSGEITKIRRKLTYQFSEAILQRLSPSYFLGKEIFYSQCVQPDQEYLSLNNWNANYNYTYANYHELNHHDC
Outline: as §1

ELF4 = ELF4 (Homo sapiens, UniProt Q99607 1-663); conditions: protein: recombinant; tags: N-terminal GST; dsDNA, one strand shown
Outline: as §1

ELK4 = target: T3, ELK4 (Homo sapiens, UniProt P28324-2 1-405); conditions: protein: recombinant; tags: N-terminal GST; dsDNA, one strand shown
T3 sequence: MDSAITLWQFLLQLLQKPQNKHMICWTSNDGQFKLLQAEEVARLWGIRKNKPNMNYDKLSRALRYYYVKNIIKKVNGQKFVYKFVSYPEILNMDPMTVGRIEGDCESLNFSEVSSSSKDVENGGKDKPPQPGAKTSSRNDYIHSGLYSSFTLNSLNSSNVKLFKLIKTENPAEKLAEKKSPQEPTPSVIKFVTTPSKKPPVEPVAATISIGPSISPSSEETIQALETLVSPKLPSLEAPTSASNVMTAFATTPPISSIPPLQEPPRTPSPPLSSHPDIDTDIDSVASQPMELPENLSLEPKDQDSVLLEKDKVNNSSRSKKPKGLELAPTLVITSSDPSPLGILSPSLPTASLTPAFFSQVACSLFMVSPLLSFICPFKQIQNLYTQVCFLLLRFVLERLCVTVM
Outline: as §1

ETV2 = target: T4, ETV2 (Homo sapiens, UniProt O00321 1-342); conditions: protein: recombinant; tags: N-terminal GST; dsDNA, one strand shown
T4 sequence: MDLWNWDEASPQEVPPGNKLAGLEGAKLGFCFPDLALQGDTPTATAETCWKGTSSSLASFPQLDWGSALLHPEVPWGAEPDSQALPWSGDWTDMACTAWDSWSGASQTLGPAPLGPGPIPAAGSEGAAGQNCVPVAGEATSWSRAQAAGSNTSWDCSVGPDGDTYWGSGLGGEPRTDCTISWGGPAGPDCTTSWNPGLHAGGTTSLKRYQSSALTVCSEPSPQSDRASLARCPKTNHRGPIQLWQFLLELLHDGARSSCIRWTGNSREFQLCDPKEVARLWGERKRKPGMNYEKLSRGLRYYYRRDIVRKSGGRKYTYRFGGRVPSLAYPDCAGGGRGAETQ
Outline: as §1

ELF3 = target: T5, ELF3 (Homo sapiens, UniProt P78545 1-371); conditions: protein: recombinant; tags: N-terminal GST; dsDNA, one strand shown
T5 sequence: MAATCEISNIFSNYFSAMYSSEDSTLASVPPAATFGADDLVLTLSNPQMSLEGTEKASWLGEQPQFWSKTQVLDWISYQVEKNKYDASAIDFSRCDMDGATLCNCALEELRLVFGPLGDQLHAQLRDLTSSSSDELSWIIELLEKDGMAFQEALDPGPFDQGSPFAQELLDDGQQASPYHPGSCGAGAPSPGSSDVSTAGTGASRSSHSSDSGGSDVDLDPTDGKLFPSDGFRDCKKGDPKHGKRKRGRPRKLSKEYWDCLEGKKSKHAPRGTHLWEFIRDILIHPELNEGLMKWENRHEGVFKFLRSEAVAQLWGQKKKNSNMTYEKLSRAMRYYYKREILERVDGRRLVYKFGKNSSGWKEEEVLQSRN
Outline: as §1

CRX = CRX (Homo sapiens, UniProt O43186 1-299); conditions: protein: recombinant; tags: N-terminal GST; dsDNA, one strand shown
Outline: as §1

ETV1 = ETV1 (Homo sapiens, UniProt P50549 1-477); conditions: protein: recombinant; tags: N-terminal GST; dsDNA, one strand shown
Outline: as §1

ERF = target: T6, ERF (Homo sapiens, UniProt P50548 1-548); conditions: protein: recombinant; tags: N-terminal GST; dsDNA, one strand shown
T6 sequence: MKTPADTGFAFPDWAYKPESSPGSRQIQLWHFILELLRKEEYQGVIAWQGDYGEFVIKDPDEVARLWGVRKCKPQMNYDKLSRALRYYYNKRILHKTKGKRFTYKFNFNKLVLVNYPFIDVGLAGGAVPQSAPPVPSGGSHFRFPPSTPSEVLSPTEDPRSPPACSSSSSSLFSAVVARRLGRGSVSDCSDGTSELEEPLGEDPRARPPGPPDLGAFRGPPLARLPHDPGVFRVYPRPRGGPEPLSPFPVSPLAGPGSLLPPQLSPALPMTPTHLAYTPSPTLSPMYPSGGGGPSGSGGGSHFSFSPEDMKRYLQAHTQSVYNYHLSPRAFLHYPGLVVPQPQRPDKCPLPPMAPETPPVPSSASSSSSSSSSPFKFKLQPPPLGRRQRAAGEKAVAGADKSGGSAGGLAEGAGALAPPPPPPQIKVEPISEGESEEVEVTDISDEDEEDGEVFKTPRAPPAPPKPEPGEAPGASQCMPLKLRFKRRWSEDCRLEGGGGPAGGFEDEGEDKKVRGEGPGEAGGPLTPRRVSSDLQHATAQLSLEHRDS
Outline: as §1

ETV3L = target: T7, ETV3L (Homo sapiens, UniProt Q6ZN32 1-361); conditions: protein: recombinant; tags: N-terminal GST; dsDNA, one strand shown
T7 sequence: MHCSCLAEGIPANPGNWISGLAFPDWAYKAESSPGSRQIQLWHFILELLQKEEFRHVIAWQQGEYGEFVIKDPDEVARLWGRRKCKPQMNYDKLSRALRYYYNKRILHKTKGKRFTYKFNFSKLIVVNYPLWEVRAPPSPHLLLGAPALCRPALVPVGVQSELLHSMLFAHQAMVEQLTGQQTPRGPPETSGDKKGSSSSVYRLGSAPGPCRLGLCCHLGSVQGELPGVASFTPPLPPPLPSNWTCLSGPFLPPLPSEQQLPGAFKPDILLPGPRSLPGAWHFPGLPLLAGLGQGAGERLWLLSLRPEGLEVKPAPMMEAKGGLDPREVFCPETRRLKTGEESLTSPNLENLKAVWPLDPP
Outline: as §1

ETS2 = target: T8, ETS2 (Homo sapiens, UniProt P15036 1-469); conditions: protein: recombinant; tags: N-terminal GST; dsDNA, one strand shown
T8 sequence: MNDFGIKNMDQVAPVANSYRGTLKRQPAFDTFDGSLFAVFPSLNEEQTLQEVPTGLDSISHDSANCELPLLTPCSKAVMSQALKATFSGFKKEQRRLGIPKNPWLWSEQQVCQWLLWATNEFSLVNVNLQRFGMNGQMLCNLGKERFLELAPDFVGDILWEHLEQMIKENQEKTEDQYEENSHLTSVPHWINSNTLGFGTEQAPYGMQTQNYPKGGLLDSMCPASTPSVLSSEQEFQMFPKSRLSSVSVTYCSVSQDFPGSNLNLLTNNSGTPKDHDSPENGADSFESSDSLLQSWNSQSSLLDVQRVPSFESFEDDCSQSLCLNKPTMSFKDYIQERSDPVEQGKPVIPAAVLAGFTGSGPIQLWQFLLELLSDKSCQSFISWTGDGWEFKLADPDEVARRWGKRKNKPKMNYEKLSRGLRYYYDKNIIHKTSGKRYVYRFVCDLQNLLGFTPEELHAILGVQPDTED
Outline: as §1

SPDEF = target: T9, SPDEF (Homo sapiens, UniProt O95238 1-335); conditions: protein: recombinant; tags: N-terminal GST; dsDNA, one strand shown
T9 sequence: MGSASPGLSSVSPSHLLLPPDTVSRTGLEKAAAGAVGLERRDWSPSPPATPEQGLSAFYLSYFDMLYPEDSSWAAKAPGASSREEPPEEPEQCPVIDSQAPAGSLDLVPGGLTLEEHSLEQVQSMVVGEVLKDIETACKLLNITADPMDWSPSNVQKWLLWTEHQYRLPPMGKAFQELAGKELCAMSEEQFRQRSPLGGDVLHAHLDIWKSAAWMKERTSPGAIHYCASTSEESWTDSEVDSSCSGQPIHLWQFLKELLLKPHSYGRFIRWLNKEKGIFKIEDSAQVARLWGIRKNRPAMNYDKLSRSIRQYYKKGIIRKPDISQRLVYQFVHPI
Outline: as §1

ETV7 = target: T10, ETV7 (Homo sapiens, UniProt Q9Y603 1-341); conditions: protein: recombinant; tags: N-terminal GST; dsDNA, one strand shown
T10 sequence: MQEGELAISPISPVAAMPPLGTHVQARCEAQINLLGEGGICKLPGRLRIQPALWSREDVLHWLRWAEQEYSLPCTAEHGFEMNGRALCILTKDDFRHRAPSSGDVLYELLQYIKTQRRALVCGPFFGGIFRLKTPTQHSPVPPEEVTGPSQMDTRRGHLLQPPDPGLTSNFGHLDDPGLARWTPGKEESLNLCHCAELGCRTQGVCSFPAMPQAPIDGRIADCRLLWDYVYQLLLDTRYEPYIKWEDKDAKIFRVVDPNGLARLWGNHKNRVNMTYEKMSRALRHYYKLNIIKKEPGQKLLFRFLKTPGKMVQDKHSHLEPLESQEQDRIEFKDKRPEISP
Outline: as §1

ELF5 = target: T11, ELF5 (Homo sapiens, UniProt Q9UKW6-2 1-255); conditions: protein: recombinant; tags: N-terminal GST; dsDNA, one strand shown
T11 sequence: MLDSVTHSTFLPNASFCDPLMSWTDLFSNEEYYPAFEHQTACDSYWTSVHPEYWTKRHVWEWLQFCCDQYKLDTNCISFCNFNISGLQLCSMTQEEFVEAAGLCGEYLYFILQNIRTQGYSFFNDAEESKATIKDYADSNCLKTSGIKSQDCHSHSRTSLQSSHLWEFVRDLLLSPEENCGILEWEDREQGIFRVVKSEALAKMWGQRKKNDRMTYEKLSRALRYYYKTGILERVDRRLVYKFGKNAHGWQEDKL
Outline: as §1

ETV3 = target: T12, ETV3 (Homo sapiens, UniProt P41162-2 1-143); conditions: protein: recombinant; tags: N-terminal GST; dsDNA, one strand shown
T12 sequence: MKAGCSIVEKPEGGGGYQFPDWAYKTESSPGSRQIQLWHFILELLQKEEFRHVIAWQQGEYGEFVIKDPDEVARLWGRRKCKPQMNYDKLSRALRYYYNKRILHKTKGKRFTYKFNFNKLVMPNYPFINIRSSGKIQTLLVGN
Outline: as §1

ETV6 = ETV6 (Homo sapiens, UniProt P41212 1-452); conditions: protein: recombinant; tags: N-terminal GST; dsDNA, one strand shown
Outline: as §1

Chain of ELF4 (Q99607 whole entry): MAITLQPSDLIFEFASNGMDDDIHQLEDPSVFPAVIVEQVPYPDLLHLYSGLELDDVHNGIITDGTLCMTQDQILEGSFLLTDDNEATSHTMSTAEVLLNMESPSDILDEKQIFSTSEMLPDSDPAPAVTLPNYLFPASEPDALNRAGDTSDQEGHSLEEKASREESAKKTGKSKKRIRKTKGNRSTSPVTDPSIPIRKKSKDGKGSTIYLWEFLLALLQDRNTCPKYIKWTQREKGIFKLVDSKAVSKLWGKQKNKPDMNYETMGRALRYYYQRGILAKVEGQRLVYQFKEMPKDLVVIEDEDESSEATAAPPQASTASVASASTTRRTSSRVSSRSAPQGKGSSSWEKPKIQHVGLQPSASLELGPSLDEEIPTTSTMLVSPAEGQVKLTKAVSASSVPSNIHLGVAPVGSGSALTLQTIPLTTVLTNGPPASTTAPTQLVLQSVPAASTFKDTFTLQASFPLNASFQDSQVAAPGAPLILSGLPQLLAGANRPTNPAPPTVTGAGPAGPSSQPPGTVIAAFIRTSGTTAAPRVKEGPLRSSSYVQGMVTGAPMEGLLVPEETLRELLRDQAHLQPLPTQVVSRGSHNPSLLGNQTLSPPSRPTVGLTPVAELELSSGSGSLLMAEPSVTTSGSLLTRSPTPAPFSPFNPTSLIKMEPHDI
Chain of ETV5 (P41161 whole entry): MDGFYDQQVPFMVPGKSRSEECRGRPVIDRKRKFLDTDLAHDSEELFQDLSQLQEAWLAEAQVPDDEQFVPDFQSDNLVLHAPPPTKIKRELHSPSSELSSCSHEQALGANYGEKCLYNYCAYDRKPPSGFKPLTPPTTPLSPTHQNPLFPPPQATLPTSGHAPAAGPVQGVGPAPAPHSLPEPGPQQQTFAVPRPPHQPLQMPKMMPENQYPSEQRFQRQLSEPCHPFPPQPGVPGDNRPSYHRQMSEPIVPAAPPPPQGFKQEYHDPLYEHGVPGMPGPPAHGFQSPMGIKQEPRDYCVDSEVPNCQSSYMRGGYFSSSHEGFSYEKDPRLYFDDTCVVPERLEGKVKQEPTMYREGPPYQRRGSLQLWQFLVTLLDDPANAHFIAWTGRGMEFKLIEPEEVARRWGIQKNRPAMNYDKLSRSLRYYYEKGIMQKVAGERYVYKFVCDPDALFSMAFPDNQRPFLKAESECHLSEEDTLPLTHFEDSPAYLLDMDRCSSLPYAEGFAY
Chain of ETV1 (P50549 whole entry): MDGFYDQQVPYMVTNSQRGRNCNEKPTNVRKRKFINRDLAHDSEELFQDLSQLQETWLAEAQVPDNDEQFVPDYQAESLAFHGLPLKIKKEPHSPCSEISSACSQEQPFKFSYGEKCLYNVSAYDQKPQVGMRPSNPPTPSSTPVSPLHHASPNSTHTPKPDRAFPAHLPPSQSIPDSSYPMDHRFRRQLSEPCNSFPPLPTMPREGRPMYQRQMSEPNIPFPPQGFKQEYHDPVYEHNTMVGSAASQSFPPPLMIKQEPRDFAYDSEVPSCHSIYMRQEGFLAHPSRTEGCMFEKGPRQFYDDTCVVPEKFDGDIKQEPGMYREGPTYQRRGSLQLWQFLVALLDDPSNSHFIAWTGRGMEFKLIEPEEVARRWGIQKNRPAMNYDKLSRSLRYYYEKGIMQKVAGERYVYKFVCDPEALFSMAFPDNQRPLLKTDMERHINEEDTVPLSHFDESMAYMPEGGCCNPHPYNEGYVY
Chain of HSF1 (Q00613 whole entry): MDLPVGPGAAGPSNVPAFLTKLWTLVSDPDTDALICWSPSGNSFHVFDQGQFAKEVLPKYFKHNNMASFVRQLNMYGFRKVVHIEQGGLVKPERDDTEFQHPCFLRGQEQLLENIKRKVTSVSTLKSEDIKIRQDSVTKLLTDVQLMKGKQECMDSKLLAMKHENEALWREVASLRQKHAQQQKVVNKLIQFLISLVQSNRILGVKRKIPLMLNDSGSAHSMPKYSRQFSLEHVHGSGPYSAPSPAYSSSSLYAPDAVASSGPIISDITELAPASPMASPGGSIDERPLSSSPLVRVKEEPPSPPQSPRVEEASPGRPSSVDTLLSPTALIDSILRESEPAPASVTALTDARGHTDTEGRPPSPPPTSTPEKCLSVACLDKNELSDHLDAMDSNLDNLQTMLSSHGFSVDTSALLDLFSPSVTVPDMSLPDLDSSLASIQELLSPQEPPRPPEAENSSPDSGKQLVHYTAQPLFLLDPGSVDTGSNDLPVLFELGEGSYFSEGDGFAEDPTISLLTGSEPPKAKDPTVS
Chain of CRX (O43186 whole entry): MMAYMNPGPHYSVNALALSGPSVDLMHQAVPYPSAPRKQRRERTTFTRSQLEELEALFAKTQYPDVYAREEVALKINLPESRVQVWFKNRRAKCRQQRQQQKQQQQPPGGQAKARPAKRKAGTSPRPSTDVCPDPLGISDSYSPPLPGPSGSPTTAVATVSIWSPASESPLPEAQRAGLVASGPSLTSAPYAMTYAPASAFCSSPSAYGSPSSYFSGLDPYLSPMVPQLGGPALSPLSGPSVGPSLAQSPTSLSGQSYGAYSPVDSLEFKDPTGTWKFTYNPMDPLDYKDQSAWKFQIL
Chain of ETV6 (P41212 whole entry): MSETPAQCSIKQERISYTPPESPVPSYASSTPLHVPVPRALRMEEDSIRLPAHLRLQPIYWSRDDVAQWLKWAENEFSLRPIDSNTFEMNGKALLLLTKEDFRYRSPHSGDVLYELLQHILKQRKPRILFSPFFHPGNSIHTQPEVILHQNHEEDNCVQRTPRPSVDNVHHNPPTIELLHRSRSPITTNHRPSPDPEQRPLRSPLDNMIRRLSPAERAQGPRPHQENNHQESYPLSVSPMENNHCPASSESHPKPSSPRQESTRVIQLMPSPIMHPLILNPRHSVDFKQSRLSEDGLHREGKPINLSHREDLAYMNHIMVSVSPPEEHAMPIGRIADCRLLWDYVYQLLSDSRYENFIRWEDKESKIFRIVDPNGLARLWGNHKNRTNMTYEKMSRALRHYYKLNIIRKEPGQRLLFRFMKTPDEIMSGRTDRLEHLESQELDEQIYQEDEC

Q: With CTTAGC as the sequence, how does the binding signal (FEV) read?
A: The binding signal was 1.12 fold enrichment (6-mer frequency, TF over GST control).

Q: What about the binding signal (ETV5) of the same sequence?
A: The binding signal was 1.18 fold enrichment (6-mer frequency, TF over GST control).

Q: What about the binding signal (HSF1) of the same sequence?
A: The binding signal was 1.47 fold enrichment (6-mer frequency, TF over GST control).

Q: What about the binding signal (SPIC) of the same sequence?
A: Its binding signal is 1.35 fold enrichment (6-mer frequency, TF over GST control).

Q: And the binding signal (ELF4)?
A: Its binding signal is 1.28 fold enrichment (6-mer frequency, TF over GST control).

Q: And the binding signal (ELK4)?
A: Its binding signal is 1.21 fold enrichment (6-mer frequency, TF over GST control).

Q: What about the binding signal (ETV2) of the same sequence?
A: Its binding signal is 1.3 fold enrichment (6-mer frequency, TF over GST control).

Q: And the binding signal (ELF3)?
A: Its binding signal is 1.07 fold enrichment (6-mer frequency, TF over GST control).

Q: And the binding signal (CRX)?
A: The binding signal was 2.17 fold enrichment (6-mer frequency, TF over GST control).

Q: And the binding signal (ETV1)?
A: The binding signal was 1.24 fold enrichment (6-mer frequency, TF over GST control).

Q: What about the binding signal (ERF) of the same sequence?
A: The binding signal was 1.25 fold enrichment (6-mer frequency, TF over GST control).

Q: What about the binding signal (ETV3L) of the same sequence?
A: Its binding signal is 1.23 fold enrichment (6-mer frequency, TF over GST control).

Q: And the binding signal (ETS2)?
A: Its binding signal is 1.18 fold enrichment (6-mer frequency, TF over GST control).

Q: And the binding signal (SPDEF)?
A: The binding signal was 1.15 fold enrichment (6-mer frequency, TF over GST control).

Q: And the binding signal (ETV7)?
A: The binding signal was 1.16 fold enrichment (6-mer frequency, TF over GST control).

Q: What about the binding signal (ELF5) of the same sequence?
A: The binding signal was 1.16 fold enrichment (6-mer frequency, TF over GST control).

Q: What about the binding signal (ETV3) of the same sequence?
A: Its binding signal is 1.22 fold enrichment (6-mer frequency, TF over GST control).

Q: And the binding signal (ETV6)?
A: The binding signal was 1.2 fold enrichment (6-mer frequency, TF over GST control).
